# Measured values taken from PubChem BioAssay AID493033 (ICCB-Longwood Screening Facility, Harvard Medical School, 2011).
# Hit rate of the full screen: of about 100,000 compounds, about 930 (0.93%) were called active. Many of the other results were omitted from the sample, so actives are more common in it than they were. Values without a mark were called inactive. Rule as the data show it: active = inhibition mostly above about 56% (no sharp cut-off); inactive = mostly below about 77%.
# Molecular target: Salicylate synthase (Mycobacterium tuberculosis (strain CDC 1551 / Oshkosh)) (UniProt P9WFX0)
# Experiment: inhibitors of M. tuberculosis MbtI – biochemical, fluorescence intensity, primary screen (AID 493033)
# Details: purified MbtI enzyme, fluorescence intensity read-out, active compounds read high, concentration not given here
# Sequence of Salicylate synthase (Mycobacterium tuberculosis (strain CDC 1551 / Oshkosh)) (P9WFX0 whole entry, looked up): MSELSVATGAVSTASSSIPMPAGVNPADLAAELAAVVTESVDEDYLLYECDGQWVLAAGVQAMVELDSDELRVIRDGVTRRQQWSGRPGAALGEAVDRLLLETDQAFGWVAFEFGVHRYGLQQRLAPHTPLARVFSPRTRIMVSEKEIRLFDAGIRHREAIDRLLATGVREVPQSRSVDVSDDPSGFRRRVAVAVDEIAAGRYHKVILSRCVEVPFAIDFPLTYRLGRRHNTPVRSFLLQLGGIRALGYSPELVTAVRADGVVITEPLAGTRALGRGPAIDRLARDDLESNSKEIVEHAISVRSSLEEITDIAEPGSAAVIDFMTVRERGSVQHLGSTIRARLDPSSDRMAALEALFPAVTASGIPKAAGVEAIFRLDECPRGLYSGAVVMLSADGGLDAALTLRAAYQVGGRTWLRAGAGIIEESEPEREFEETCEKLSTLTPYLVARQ
row,Structure (SMILES),inhibition
1,CNC(=O)Cc1nnc(-c2ccc(C)cc2)o1,-6.1%
2,Cc1cc(C)n(C(=O)C2CC=CCC2C(=O)O)n1 (stereo not given),-7.4%
3,COc1cccc(N2C(=O)/C(=C/c3ccsc3)C(=O)NC2=S)c1,29.9%
4,Cc1ccc(NC(=O)COC(=O)C2CCC2)cc1Cl,-5.6%
5,CCOC(=O)CSc1ccccn1,81.9% (active)
6,CCOc1cccc2sc(NC(C)=O)nc12,17.4%
7,O=C(CSc1ccccc1)Nc1ccc(NC(=O)c2ccco2)cc1,9.65%
8,O=C(NCCCN1CCCC1)C1CCN(c2nc3ccccc3n3cccc23)CC1,-7.35%
9,NC(=S)CC(=O)NCc1ccccc1,65.2%
10,S=c1ccc2ccccc2[nH]1,82.2% (active)
11,O=C(c1ccc(Cl)cc1)N1CCCC1,-5.1%
12,COc1cccc(C(=O)Nc2ccc(N3CCCC3)cc2)c1,-7%
13,CCCCSC1=NC(C)(C)Nc2ccccc21,-13.3%
14,O=c1ccc(-c2ccc(S(=O)(=O)Nc3ccccc3)o2)n[nH]1,1.95%
15,CCc1ccc(N(C(C)=O)c2nc(CSc3nnc4n3CCCCC4)cs2)cc1,-11.7%
16,CC(C)Cn1c(SCc2nnc(-c3ccccc3)o2)nnc1-c1ccccc1F,-1.55%
17,CN(C)c1ccc(-c2ncnn2-c2ccccc2)cc1,-9.6%
18,Cn1c(SCc2nc(-c3cccs3)no2)nnc1-c1ccncc1,-11.6%
19,COc1ccc(OC)c(NC(=O)CC(Cc2ccccc2OC)C(=O)O)c1 (stereo not given),2.1%
20,Cc1ccc(C(=O)CN(C)C2CCCCC2)cc1,12.6%
21,Nc1nnc(SCc2ccccc2)s1,38.8%
22,CCn1c(=O)cc(SCC(=O)NC2CCCCC2)c2ccccc21,-8.85%

row,Structure (SMILES),inhibition
1,C=CCn1c(SCC(=O)c2ccc(N(C)S(C)(=O)=O)cc2)nnc1C1CCCCC1,0.8%
2,Cc1ccc(-c2nnc(SCc3c(C)cc(C)cc3C)o2)cc1,-3.75%
3,Cc1onc(-c2ccccc2)c1C(=O)Sc1ccc(C(F)(F)F)cn1,94.8% (active)
4,Cc1nc(Cc2nnc(SC/C(O)=C(\C#N)c3nc4ccccc4[nH]3)o2)cs1,25.6%
5,COC(=O)c1ccc(C(=O)Nc2cc(Cl)ccc2Cl)cc1N,-179%
6,O=C1CCN(C(=S)NCCc2ccccc2)CC1,14.8%
7,c1ccc(Cc2nn3c(Cn4cnc5ccccc54)nnc3s2)cc1,65.2% (active)
8,CCN(CC)c1ccc(C=C(C#N)C#N)c(OC(C)=O)c1,-99.2%
9,O=C(CCC(=O)N1CCCCc2ccccc21)NC1CCCC1,-4.6%
10,CCc1ccc(N/N=C(\C#N)C(=O)N2CCN(C)CC2)cc1,6%
11,NS(=O)(=O)c1ccc(CCNC(=O)CN2CC(=O)Nc3ccccc32)cc1,14.2%
12,CCOc1ccc(OCCBr)cc1,-5.55%
13,CCCCNC(=O)c1cccc(OC)c1,-2.5%
14,Cc1noc(C)c1C(=O)c1c(C)[nH]n(-c2ccccc2)c1=O,3.5%
15,CSc1ncnc2sc(-c3ccccc3)cc12,-44.5%
16,CCOC(=O)C1=C(C)NC(C)=C(C(=O)OCC)C1C(=O)OCc1cc(=O)n2cc(C)ccc2n1,-9.2%
17,COc1cccc(CN(C)C(=O)/C=C/c2ccco2)c1OC,9.5%
18,O=c1[nH][nH]c(=O)c2cc(N3CCCC3)ccc12,-10.9%
19,Cc1ccccc1NC(=O)NC(=O)CC#N,-2.55%
20,Oc1c(C(Nc2ccccn2)c2cccnc2)ccc2cccnc12 (stereo not given),28.4%
21,CNCC(=O)Nc1ccc(OC)cc1,-7.3%
22,CCc1ccccc1NC(=O)CSc1nc2c(c(=O)[nH]1)CCC2,9.6%

row,Structure (SMILES),inhibition
1,CN(C(=O)CSc1cccc[n+]1[O-])C1CCCCC1,2.9%
2,Cc1ccc(Cl)cc1N1CCN(C(=O)/C=C/c2ccc(S(=O)(=O)NCc3ccco3)cc2)CC1,5.7%
3,CC(=O)Oc1ccc(N(C(C)=O)S(=O)(=O)c2ccc(Cl)cc2)cc1,-0.9%
4,CC1=NOC(=O)C1C(c1cccc(Br)c1)c1c(C)[nH]n(-c2ccccc2)c1=O (stereo not given),98.3% (active)
5,COc1ccc(CC(=O)Nc2ccccc2)cc1,-14.4%
6,CCN(CC)c1ccc2oc(=O)c(C)nc2c1,94.8% (active)
7,COc1ccc(-c2nnc(SCC(=O)NC3CCCc4ccccc43)o2)cc1OC (stereo not given),-3.65%
8,FC(F)(F)c1cccc(-n2c(-c3ccncc3)n[nH]c2=S)c1,6%
9,CCc1c(C)sc2nc(CC(=O)N3CCOCC3)[nH]c(=O)c12,-33.3%
10,S=C(NCCc1ccc(Cl)cc1)Nc1ccccc1,-14.1%
11,COc1ccccc1C(=O)Nc1ccccc1N1CCN(C)CC1,-4.85%
12,COC(=O)c1cccc(OCC(O)CNC2CCN(Cc3ccccc3)CC2)c1 (stereo not given),12.9%
13,COc1ccc(Cc2nnc(SC)[nH]c2=O)cc1,10.6%
14,Cc1csc(/C(C#N)=N/OC(=O)c2ccco2)n1,6.4%
15,CCN(Cc1nc(-c2ccc(OC)c(OC)c2)no1)C(=O)CCC1CCCCC1,-0.6%
16,CN=Cc1cc(-c2ccccc2)sc1S,95.8% (active)
17,COc1ccc(OC)c(NC(=O)CS)c1,97.5% (active)
18,COc1cc(Br)c(CC(=O)N2CCOCC2)cc1OC,-8.25%
19,CC1(C)CC(=O)C(Sc2ccc(Cl)cc2)=C(N2CCOCC2)C1,4.9%
20,CCOC(=O)Cc1n[nH]c(=S)n1C1CCCC1,13.4%
21,NC(=O)c1nnc(Cc2ccc(Cl)cc2)o1,-6.1%
22,NCCc1ccc(Cl)cc1,-11.3%

row,Structure (SMILES),inhibition
1,CC(C)NC(=O)CSc1nc(-c2ccccc2)cn1N,11.2%
2,Cc1occc1-c1nnc2sc(Cc3cccc4ccccc34)nn12,79.1%
3,S=c1[nH]nc(NCCc2ccccc2)s1,86.7%
4,Oc1ccc(CNc2ccccc2O)cc1,92% (active)
5,Cc1occc1-c1nnc2n1N=C(c1ccc(-c3cc(Cl)ccc3Cl)o1)CS2,98% (active)
6,CC(O)CNc1nc2ccccc2n1CC(O)COCc1ccco1 (stereo not given),-2.1%
7,CC(C(=O)N1CCOCC1)C1SC(=O)NC1=O (stereo not given),-3.8%
8,CCOC(=O)c1cc(S(=O)(=O)NC2CCCc3ccccc32)cn1C (stereo not given),-4.15%
9,N#CSc1ccc(N2CCCCC2)cc1,21.2%
10,Cc1nc2cccc[n+]2c(-c2ccccc2)c1C,-10.6%
11,NCCCN1Cc2ccccc2C1,1.3%
12,O=C(CSc1ccc(Br)cc1)c1ccco1,55.8% (active)
13,O=C(O)C1CCC(CNCc2cccc(Br)c2)CC1 (stereo not given),-9.65%
14,S=C(Cc1ccccc1)N1CCCCC1,29.6%
15,CC(=O)OC1=C(Sc2ccc(Cl)cc2)C(=O)CCC1,59.8% (active)
16,O=C(O)Cc1cn(-c2ccccc2)nc1-c1cccs1,-32.5%
17,O=C(CSc1nc(-c2ccccc2)nc2c1CCCC2)N/N=C/c1ccco1,-6.4%
18,CCCc1cc2c(cc1N)OCO2,13.3%
19,Cc1cc(C)nc(NNC(=S)Nc2ccc(S(=O)(=O)N3CCOCC3)cc2)n1,54.5%
20,O=C(C1=Cc2sc3c(c2CS1)CCCC3)N1CCCC1,98.8% (active)
21,N#C/C(=N\Nc1ccccc1)C(=O)C1CC1,97% (active)
22,Cc1ccc2[nH]c3c(c2c1)CCCC3O (stereo not given),53.3%

row,Structure (SMILES),inhibition
1,C=C(C)CNC(=S)N1CCNCC1,-14.4%
2,CCOC(=O)N1CCN(C(=O)COC(=O)c2cccc(S(C)(=O)=O)c2)CC1,-7.25%
3,O=C(CCCn1c(=O)oc2ccccc21)Nc1cccnc1,-8.05%
4,Cc1ccc(-n2c(SC(C)C(=O)NC(N)=O)nc3ccccc32)cc1 (stereo not given),-6.15%
5,CSC(=S)Nc1ccc(C)cc1,-4.35%
6,N#CC(C#N)=CNCCc1ccncc1,-4.8%
7,CCCN(CC1CC1)Cn1c(=S)sc2ccccc21,65.8% (active)
8,Cc1ccccc1NC(=O)COC(=O)c1ccccc1,16.1%
9,Cc1ccc(NC(N)=O)cc1,-7.15%
10,O=C(CSc1nccn1-c1ccc(F)cc1)Nc1ccccc1,9.1%
11,CCOC(=O)c1c(N)sc2c1CCCS2,70.4% (active)
12,CCSc1nnc(SCC(=O)N2CC(=O)Nc3ccccc32)s1,12.2%
13,CCOC(=O)c1cc(-c2ccccc2)no1,-8.95%
14,O=C(C1CCNCC1)N1CCCCC1,6.4%
15,O=C(CCn1c(=O)oc2ccccc21)Sc1ccc(C(F)(F)F)cc1,70.7% (active)
16,CCc1nc2cccnc2n1-c1ccc(CC(=O)NCCN2CCOCC2)cc1,2.4%
17,COc1cccc(N2C(=O)C=CC2=O)c1,98.8% (active)
18,O=C1NC(=S)N(c2ccc(Br)cc2)C(=O)/C1=C/c1ccsc1,55.9% (active)
19,COc1cc(OC)cc(C(=O)NC(C(=O)N2CCC2)C(C)C)c1 (stereo not given),-3.25%
20,O=C1C=CC(=O)N1c1ccc(N2CCCCC2)cc1,99.7% (active)
21,Cc1nc(SCC(=O)c2ccc(NS(C)(=O)=O)cc2)n(C2CCCCC2)c1C,-5.8%
22,O=C(COC(=O)/C=C/c1cccs1)Nc1ncc(Br)s1,0.8%
